Screening data from PubChem BioAssay.
Sampled rows, rich in hits. Any-hit rate of the full collection: about 2.4%.
D2 ag-1 – human D2 receptor agonism in beta-arrestin assay; 360,000 tested, 0.084% active; activation, % (no concentration beside the values); DiscoveRx PathHunter D2 beta-arrestin, luminescence, 90 min; 100% = 57 uM dopamine signal; P14416; in the data active = activation above about 40%; inconclusive = between about 15% and that limit
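DiscoveRx PathHunter D2 beta-arrestin cells (2,100/well) attached overnight, then compound-stimulated 90 min at 37 C in HBSS/10 mM HEPES/0.1% Tween-20 buffer; beta-galactosidase complementation read by luminescence after 1 h at ambient temperature. Dopamine 57 uM final (EC100) as control.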
D2 PAM-1 – human D2 receptor positive allosteric modulation; P14416; DiscoveRx D2 beta-arrestin cells, luminescence, 90 min; 100% = 57 uM dopamine signal; potentiation, % (no concentration beside the values); 360,000 tested, 0.23% active; AID 624464; in the data active = potentiation above about 50%; inconclusive = mostly about 30% to 49%
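PathHunter beta-arrestin assay in DiscoveRx D2 cells. Compounds were added with an EC20 of dopamine (50 nM final) for 90 min at 37 deg C. Luminescence was read 1 h after detection reagent, with 57 uM dopamine as the EC100 control.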
D2 ag-2 – activates the human D2 dopamine receptor; activation, % at 2 µM; HEK293 T-REx D2 cells, calcium flux agonist mode; P14416; AID 485358; 340,000 tested, 0.53% active;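 active = activation over 3 SD above normal in the single-dose calcium agonist read, cut at about 30% in these data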; note: 0% is about no effect
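HEK293 Trex D2 cells, tetracycline-induced, o/n 30 C 5% CO2; no-wash Ca dye, RT 30–90 min; 10-cycle baseline, 23 nl cpd added, kinetic Ca read 180 s; agonist hits = positive Ca response.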
D2 PAM-2 – positively modulates the human D2 dopamine receptor allosterically; P14416; HEK293 T-REx D2, calcium flux, EC20 dopamine potentiation; potentiation, % at 10 µM; 340,000 tested, 0.34% active;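 active = potentiation over 3 SD above the plate norm, cut at about 30% in these data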; note: 0% is about no effect
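Potentiation of an EC20 dopamine calcium response measured kinetically over 180 s, after a preceding 180 s compound-only read flagging agonists. Cells: inducible Hek293 Trex D2 line, 4000/well, cultured overnight at 30 C before dye loading.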
D2 antagonist – antagonizes the human D2 dopamine receptor | P14416 | HEK293 TREx D2 cells, calcium flux, dopamine EC80 | inhibition, % at 10 µM | 340,000 tested, 2% active; in the data active = inhibition above about 30%; inactive = below that, where a call was filed; note: 0% is about no effect
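Tetracycline-induced HEK293 T-REx cells expressing D2 force-coupled to calcium signalling were dye-loaded, exposed to compound for 180 s, then challenged with an EC80 of dopamine; calcium flux was followed kinetically for a further 180 s.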
D3 arrestin ag – activates human D3 dopamine receptor beta-arrestin recruitment; shares compounds with D2 ag-2; DiscoveRx D3 beta-arrestin cells, luminescence, 90 min; Potency, µM (doses to about 76.9 µM), inactives show at the highest dose activation, hits mostly activators; 2,300 tested, 4% active; AID 720506;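 note: potency is the fitted concentration of half-maximal effect; 100% = dopamine control response; nearly all actives have a fitted effect of over 70% in size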
Target sequence (P35462 whole entry, looked up): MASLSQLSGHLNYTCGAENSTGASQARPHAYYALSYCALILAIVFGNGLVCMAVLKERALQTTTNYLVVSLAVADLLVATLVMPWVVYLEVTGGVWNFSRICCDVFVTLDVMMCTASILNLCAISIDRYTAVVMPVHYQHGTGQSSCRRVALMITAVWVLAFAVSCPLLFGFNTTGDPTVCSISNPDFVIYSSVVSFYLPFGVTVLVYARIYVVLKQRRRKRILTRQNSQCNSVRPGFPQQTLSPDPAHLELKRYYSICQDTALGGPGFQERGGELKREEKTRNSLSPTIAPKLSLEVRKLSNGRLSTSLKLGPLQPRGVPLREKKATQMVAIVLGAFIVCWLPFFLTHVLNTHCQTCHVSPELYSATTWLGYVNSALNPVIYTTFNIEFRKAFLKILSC
D2 ag-3 – D2 receptor agonism, beta-arrestin counterscreen; shares compounds with D2 ag-2; DiscoveRx PathHunter D2 beta-arrestin, luminescence, 90 min; response scale: percent relative to full dopamine signal; Potency, µM (highest dose often 76.9 µM), inactives show at the top dose activation, actives largely listed as activators; 2,300 tested, 5.9% active; note: potency is the fitted concentration of half-maximal effect; % of control where 0% means no effect; nearly all actives have a fitted effect of over 70% in size
* = called active by the depositor; ? = inconclusive; . = not tested or not shown. Unless noted, calls come from the whole dose curve; as a rule, active = well fitted activation curve with a large enough effect; inconclusive = small, poorly fitted or top-dose-only effect; inactive = flat fitted curve, though single readings scatter.

SMILES	D2 ag-1	D2 PAM-1	D2 ag-2	D2 PAM-2	D2 antagonist	D3 arrestin ag	D2 ag-3
Cc1ccc(CN2CCN(c3cccc4[nH]ccc34)CC2)cc1	?	-24.9	72.6*	-21.4	72.3*	-5.1%	?
O=C(CN1CCN(c2ncccn2)CC1)NCc1ccccc1	9.4	-2.9	50.4*	-16.7	8.3	20.8%	16.1%
O=C(CCn1c(=O)sc2ccccc21)NCc1ccccc1	-3.8	-10.9	0.0	-18.6	20.5	.	.
O=C(CCN1CCN(c2ccccc2)CC1)N/N=C/c1ccc(O)c(O)c1O	11.4	6.8	83.0*	-23.8	78.1*	?	31.6µM*
CCc1ccccc1NC(=O)c1cnc2sc(N3CCCC3)nn2c1=O	.	.	-1.3	9.6	.	.	.
CCOC(=O)CCc1c(C)c2cc3c(c(C)c2oc1=O)OCN(CCc1ccccc1OC)C3	.	.	24.3	-5.4	.	.	.
N#CC1=C(N)NC(SCc2ccc(Br)cc2)=C(C#N)C12CCCCC2	4.2	-4.0	.	.	.	.	.
COc1ccccc1N1CCN(CCCNC(=O)Nc2ccccc2)CC1	?	-12.3	86.6*	-30.2	101.0*	29.1%	27.8%
Cc1cccc2cc(CNCC3CCCO3)c(Cl)nc12 (configuration not stated)	8.4	-5.6	44.9*	-23.1	11.7	4.1%	19.6%
O=C(O)C1C2C=CC(C3CC23)C1C(=O)NCCc1ccccc1 (configuration not stated)	-1.0	-10.6	31.6*	-23.4	4.9	12.1%	15.3%
O=C(COc1ccccc1)NCCS(=O)(=O)N1CCN(c2ccccc2)CC1	?	2.3	27.9	4.7	77.4*	18.2%	?
COc1ccccc1N1CCN(CCC(=O)Nc2ccc3c(c2)OCO3)CC1	-0.8	-15.5	55.1*	-18.5	79.7*	-4.0%	0.8%
CCOc1cccc2sc(Cl)nc12	-1.0	-8.1	0.2	1.0	7.6	.	.
CC(=O)c1ccc(NC(=O)Cn2cnc(S(=O)(=O)N3CCc4ccccc43)c2)cc1	-2.9	10.2	54.2*	-29.0	-1.6	-2.7%	-2.3%
C=CCc1cc(C)ccc1OCC(O)CN1CCN(c2ccccc2)CC1 (configuration not stated)	6.0	-13.1	61.9*	-27.9	79.9*	0.631µM*	14.2%
CCOc1ccc(/C(O)=C2\C(=O)C(=O)N(CCN(C)C)C2c2cccc(OC)c2OC)cc1Cl (configuration not stated)	-2.3	-34.9	0.7	-3.6	-5.6	.	.
COc1cccc(S(=O)(=O)NC2CCN(C#N)C2)c1 (configuration not stated)	.	.	-0.3	4.6	0.5	-6.4%	-2.0%
COc1cc(C(CC(=O)NCc2ccc(F)cc2)N2Cc3ccccc3C2=O)cc(OC)c1OC (configuration not stated)	.	.	.	-0.5	.	.	.
Cc1cc(C(F)F)n2nc(C(=O)Nc3cc(C)on3)nc2n1	0.1	-14.4	0.3	3.8	-18.3	-9.3%	-3.8%
CN(C)c1ccc(S(=O)(=O)N2CCCCC2)cc1NC(=O)C1CSC2(C)CCC(=O)N12 (configuration not stated)	-1.4	-3.5	0.0	4.2	-3.2	0.4%	-1.8%
COc1ccc(SC[C@H](Cc2ccccc2)N2CC[C@@H](O)CCC2=O)cc1	-0.7	-5.6	0.1	-6.7	-1.0	.	.
OC(COCC1COc2ccccc2O1)CN1CCN(c2ccccc2)CC1 (configuration not stated)	?	-7.3	66.9*	-12.4	59.9*	?	?
COc1ccccc1Oc1ccc(S(=O)(=O)N2CCOCC2)cc1S(=O)(=O)N1CCOCC1	-3.7	-4.4	44.3*	-13.8	1.4	1.1%	-0.6%
COCCNC(=O)CCCn1c(SCc2ccccc2C)nc2c(sc3ccccc32)c1=O	.	.	-2.3	-4.3	.	.	.
CCOC(=O)c1cc(-c2ccccc2)n(CCC(=O)Nc2nc3c(C)cccc3s2)c1C	.	.	0.2	17.3	.	.	.
SMILES	D2 ag-1	D2 PAM-1	D2 ag-2	D2 PAM-2	D2 antagonist	D3 arrestin ag	D2 ag-3
C[C@@H]1O[C@@H](O[C@H]2[C@H](O)[C@@H](O)[C@H](Oc3c(-c4ccc(O)c(O)c4)oc4cc(O)cc(O)c4c3=O)O[C@@H]2CO)[C@H](O)[C@H](O)[C@H]1O	-1.1	-1.2	-1.3	9.8	-17.2	0.4%	4.1%
O=c1oc(-c2ccc(F)cc2)nc2ccsc12	-2.7	-19.2	0.0	-4.3	0.1	.	.
CCCCN(CC)CCCNC(=O)CC1Nc2ccccc2NC1=O (configuration not stated)	9.1	-6.7	74.7*	-13.6	40.5*	-1.0%	2.3%
COc1ccc(CNC(=O)CSc2nc(SC)ns2)cc1	-2.7	-3.6	-0.5	-10.5	-6.0	-9.6%	-3.4%
CCN1C=C(Cc2cccs2)C2=C(C1)C(c1cccs1)C(C#N)=C(N)O2 (configuration not stated)	-0.8	-18.0	44.1*	-30.7	80.6*	-3.6%	0.3%
Cc1ccc(S(=O)(=O)c2ccc([N+](=O)[O-])cn2)cc1	-6.7	23.9	-0.1	8.4	4.3	.	.
Cc1sc2c(c1C)c(=O)n(-c1ccccc1)c(=O)n2CC(=O)c1ccc(Cl)cc1	.	.	0.1	19.8	.	.	.
O=C(Nc1ccccc1F)c1nc(SCc2ccccc2F)ncc1Cl	.	.	0.4	-4.1	.	.	.
Cc1ccc(C)c(CN2CCN(c3ncccn3)CC2)c1	53.2*	5.4	75.4*	-28.0	59.8*	0.2%	?
CCOC(=O)c1c(C)[nH]c(C)c1S(=O)(=O)N1CCCC(C(=O)Nc2ccc(C)c(N(C)C)c2)C1 (configuration not stated)	.	.	0.2	9.8	.	.	.
COc1cccc(CNC(=O)c2ccc(-c3nc(CS(=O)(=O)c4ccccc4)c(C)o3)cc2)c1	.	.	1.6	0.8	.	.	.
CCOC(=O)C1=C(CSc2nc(CC)c(C)cc2C#N)OC(N)=C(C#N)C1c1ccc(OC)cc1 (configuration not stated)	-1.6	2.0	2.8	-1.3	13.3	9.8%	1.7%
O=C1C2CCCN2C(=O)N1CCCCN1CCN(c2ccccc2)CC1 (configuration not stated)	?	3.5	85.7*	-32.3	61.9*	?	?
COc1ccc(N2CCN(C(=O)c3ccccc3)CC2)c([N+](=O)[O-])c1	-5.8	-1.7	-1.0	-4.5	5.6	.	.
CCN1CCN(CCCOc2ccccc2-c2ccccc2)CC1	-0.4	-21.5	-1.9	4.5	-6.8	.	.
O=C(COc1ccccc1F)Nc1ccc(OCc2cc(=O)n3ccccc3n2)cc1	.	.	-1.7	-1.3	.	.	.
Cc1ccc(C(=O)/C=C/Nc2ccc(S(=O)(=O)Nc3cc(C)nc(C)n3)cc2)cc1	-1.1	6.2	-0.9	-19.4	17.1	-4.2%	2.5%
